# Assay results as given in paper PMC11006913.
# Numbering of substitutions follows the chain as printed.
# Experiments:
# Assay in all cases: PBM; 200 nM protein, PBS
# Details in all cases: dsDNA, one strand shown
# [1] = biological target: HOXC10 (Homo sapiens, UniProt Q9NYD6 254-340)
# [2] = biological target: ALX3 (Homo sapiens, UniProt O95076 139-225, N203Q)
# [3] = biological target: T1, NKX2-6 (Homo sapiens, UniProt A6NCS4 118-204)
# T1 sequence: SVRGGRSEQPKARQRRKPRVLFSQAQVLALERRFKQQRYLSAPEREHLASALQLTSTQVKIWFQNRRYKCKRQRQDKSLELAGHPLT
# [4] = biological target: HOXC10 (Homo sapiens, UniProt Q9NYD6 254-340, K271E)
# [5] = biological target: ALX3 (Homo sapiens, UniProt O95076 139-225)
# [6] = biological target: ALX3 (Homo sapiens, UniProt O95076 139-225, L168Q)
# [7] = biological target: T2, NKX2-6 (Homo sapiens, UniProt A6NCS4 118-204, F151L)
# T2 sequence: T1 sequence with F34L
# [8] = biological target: ALX3 (Homo sapiens, UniProt O95076 139-225, L168V)
# [9] = biological target: ALX3 (Homo sapiens, UniProt O95076 139-225, N203S)
# [10] = biological target: HOXA2 (Homo sapiens, UniProt O43364 129-215, R185T)
# [11] = biological target: MSX2 (Homo sapiens, UniProt P35548 130-214, R199I)
# [12] = biological target: HOXA2 (Homo sapiens, UniProt O43364 129-215, R185K)
# [13] = biological target: MSX2 (Homo sapiens, UniProt P35548 130-214)
# [14] = biological target: MSX2 (Homo sapiens, UniProt P35548 130-214, F161Y)
# [15] = biological target: HOXA2 (Homo sapiens, UniProt O43364 129-215, Y150S)
# [16] = biological target: HOXA2 (Homo sapiens, UniProt O43364 129-215)
# [17] = biological target: PROP1 (Homo sapiens, UniProt O75360 56-141)
# [18] = biological target: PROP1 (Homo sapiens, UniProt O75360 56-141, R99H)
# [19] = biological target: PROP1 (Homo sapiens, UniProt O75360 56-141, F88S)
# [20] = biological target: PRRX1 (Homo sapiens, UniProt P54821 80-166, F113S)
# [21] = biological target: HOXC9 (Homo sapiens, UniProt P31274 178-260, R222W)
# [22] = biological target: HOXD13 (Homo sapiens, UniProt P35453 263-343, T313R)
# [23] = biological target: HOXD13 (Homo sapiens, UniProt P35453 263-343)
# [24] = biological target: HOXB6 (Homo sapiens, UniProt P17509 132-218, K202E)
# [25] = biological target: HOXB6 (Homo sapiens, UniProt P17509 132-218)
# [26] = biological target: HOXD13 (Homo sapiens, UniProt P35453 263-343, T313A)
# Chain of HOXD13 (Homo sapiens, UniProt P35453 263-343, T313A) (P35453 263-343 T313A): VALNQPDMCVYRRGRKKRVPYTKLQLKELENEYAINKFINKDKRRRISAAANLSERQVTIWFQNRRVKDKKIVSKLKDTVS
# Chain of HOXC10 (Homo sapiens, UniProt Q9NYD6 254-340, K271E) (Q9NYD6 254-340 K271E): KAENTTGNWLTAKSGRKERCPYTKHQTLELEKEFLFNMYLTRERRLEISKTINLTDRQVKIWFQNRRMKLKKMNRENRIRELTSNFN
# Chain of HOXC10 (Homo sapiens, UniProt Q9NYD6 254-340) (Q9NYD6 254-340): as the sequence (Q9NYD6 254-340 K271E) above, with E18K counted along it
# Chain of HOXA2 (Homo sapiens, UniProt O43364 129-215, R185K) (O43364 129-215 R185K): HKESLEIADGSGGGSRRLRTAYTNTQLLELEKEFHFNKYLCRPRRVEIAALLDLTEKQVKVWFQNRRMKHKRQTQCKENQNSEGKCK
# Chain of PROP1 (Homo sapiens, UniProt O75360 56-141, F88S) (O75360 56-141 F88S): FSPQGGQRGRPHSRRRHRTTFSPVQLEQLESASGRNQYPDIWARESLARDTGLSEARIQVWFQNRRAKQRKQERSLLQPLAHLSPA
# Chain of HOXD13 (Homo sapiens, UniProt P35453 263-343, T313R) (P35453 263-343 T313R): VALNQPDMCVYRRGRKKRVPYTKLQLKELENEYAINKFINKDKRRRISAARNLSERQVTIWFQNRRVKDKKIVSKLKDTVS
# Chain of HOXA2 (Homo sapiens, UniProt O43364 129-215, R185T) (O43364 129-215 R185T): as the sequence (O43364 129-215 R185K) above, with K57T counted along it
# Chain of HOXD13 (Homo sapiens, UniProt P35453 263-343) (P35453 263-343): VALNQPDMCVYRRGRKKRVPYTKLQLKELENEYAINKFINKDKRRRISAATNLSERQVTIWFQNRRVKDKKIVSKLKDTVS
# Chain of PROP1 (Homo sapiens, UniProt O75360 56-141) (O75360 56-141): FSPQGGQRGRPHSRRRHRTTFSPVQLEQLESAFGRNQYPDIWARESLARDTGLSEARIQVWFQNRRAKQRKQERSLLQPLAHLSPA
# Chain of HOXA2 (Homo sapiens, UniProt O43364 129-215) (O43364 129-215): as the sequence (O43364 129-215 R185K) above, with K57R counted along it
# Chain of HOXA2 (Homo sapiens, UniProt O43364 129-215, Y150S) (O43364 129-215 Y150S): as the sequence (O43364 129-215 R185K) above, with Y22S, K57R counted along it
# Chain of PROP1 (Homo sapiens, UniProt O75360 56-141, R99H) (O75360 56-141 R99H): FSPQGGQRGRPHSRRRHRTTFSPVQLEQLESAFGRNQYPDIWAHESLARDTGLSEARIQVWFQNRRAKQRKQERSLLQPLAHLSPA
# Chain of ALX3 (Homo sapiens, UniProt O95076 139-225, L168V) (O95076 139-225 L168V): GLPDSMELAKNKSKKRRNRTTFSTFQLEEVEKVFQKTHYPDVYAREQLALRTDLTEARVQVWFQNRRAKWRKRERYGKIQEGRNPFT
# Chain of PRRX1 (P54821 80-166 F113S): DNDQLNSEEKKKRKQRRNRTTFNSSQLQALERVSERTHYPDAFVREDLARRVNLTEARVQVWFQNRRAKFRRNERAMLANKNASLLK
# Chain of HOXB6 (Homo sapiens, UniProt P17509 132-218, K202E) (P17509 132-218 K202E): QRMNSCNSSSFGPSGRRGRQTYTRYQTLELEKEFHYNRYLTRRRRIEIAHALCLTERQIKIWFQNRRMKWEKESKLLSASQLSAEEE
# Chain of HOXB6 (Homo sapiens, UniProt P17509 132-218) (P17509 132-218): as the sequence (P17509 132-218 K202E) above, with E71K counted along it
# Chain of HOXC9 (P31274 178-260 R222W): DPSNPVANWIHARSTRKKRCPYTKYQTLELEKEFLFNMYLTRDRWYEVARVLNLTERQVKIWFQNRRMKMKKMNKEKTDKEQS
# Chain of ALX3 (Homo sapiens, UniProt O95076 139-225, L168Q) (O95076 139-225 L168Q): as the sequence (O95076 139-225 L168V) above, with V30Q counted along it
# Chain of ALX3 (Homo sapiens, UniProt O95076 139-225) (O95076 139-225): as the sequence (O95076 139-225 L168V) above, with V30L counted along it
# Chain of ALX3 (Homo sapiens, UniProt O95076 139-225, N203S) (O95076 139-225 N203S): as the sequence (O95076 139-225 L168V) above, with V30L, N65S counted along it
# Chain of MSX2 (Homo sapiens, UniProt P35548 130-214, F161Y) (P35548 130-214 F161Y): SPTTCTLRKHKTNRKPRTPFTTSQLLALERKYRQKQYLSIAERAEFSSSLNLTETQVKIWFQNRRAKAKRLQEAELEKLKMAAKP
# Chain of MSX2 (Homo sapiens, UniProt P35548 130-214) (P35548 130-214): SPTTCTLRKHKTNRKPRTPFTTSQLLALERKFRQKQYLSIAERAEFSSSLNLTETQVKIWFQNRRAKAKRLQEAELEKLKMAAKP
# Chain of MSX2 (Homo sapiens, UniProt P35548 130-214, R199I) (P35548 130-214 R199I): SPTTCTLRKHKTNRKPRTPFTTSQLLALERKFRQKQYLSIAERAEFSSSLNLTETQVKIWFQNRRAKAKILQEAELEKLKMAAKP
# Chain of ALX3 (Homo sapiens, UniProt O95076 139-225, N203Q) (O95076 139-225 N203Q): as the sequence (O95076 139-225 L168V) above, with V30L, N65Q counted along it
sequence,measurement,setting,value
CCCCCAGG,binding signal,[1],"10.1 upbm affinity estimate (log intensity, higher = more binding, comparable within an allelic series)"
same,binding signal,[2],"7.76 upbm affinity estimate (log intensity, higher = more binding, comparable within an allelic series)"
same,binding signal,[3],"9.38 upbm affinity estimate (log intensity, higher = more binding, comparable within an allelic series)"
same,binding signal,[4],"10.1 upbm affinity estimate (log intensity, higher = more binding, comparable within an allelic series)"
same,binding signal,[5],"7.79 upbm affinity estimate (log intensity, higher = more binding, comparable within an allelic series)"
same,binding signal,[6],"7.67 upbm affinity estimate (log intensity, higher = more binding, comparable within an allelic series)"
same,binding signal,[7],"9.1 upbm affinity estimate (log intensity, higher = more binding, comparable within an allelic series)"
same,binding signal,[8],"7.72 upbm affinity estimate (log intensity, higher = more binding, comparable within an allelic series)"
same,binding signal,[9],"7.71 upbm affinity estimate (log intensity, higher = more binding, comparable within an allelic series)"
ACCAATAC,binding signal,[1],"10.6 upbm affinity estimate (log intensity, higher = more binding, comparable within an allelic series)"
GCCCGCAC,binding signal,[1],"10.1 upbm affinity estimate (log intensity, higher = more binding, comparable within an allelic series)"
same,binding signal,[10],"7.43 upbm affinity estimate (log intensity, higher = more binding, comparable within an allelic series)"
same,binding signal,[11],"9.56 upbm affinity estimate (log intensity, higher = more binding, comparable within an allelic series)"
same,binding signal,[12],"10.2 upbm affinity estimate (log intensity, higher = more binding, comparable within an allelic series)"
same,binding signal,[4],"9.97 upbm affinity estimate (log intensity, higher = more binding, comparable within an allelic series)"
same,binding signal,[13],"9.65 upbm affinity estimate (log intensity, higher = more binding, comparable within an allelic series)"
same,binding signal,[14],"9.65 upbm affinity estimate (log intensity, higher = more binding, comparable within an allelic series)"
same,binding signal,[15],"10.4 upbm affinity estimate (log intensity, higher = more binding, comparable within an allelic series)"
same,binding signal,[16],"7.36 upbm affinity estimate (log intensity, higher = more binding, comparable within an allelic series)"
CTGCCCCC,binding signal,[1],"9.96 upbm affinity estimate (log intensity, higher = more binding, comparable within an allelic series)"
same,binding signal,[10],"6.91 upbm affinity estimate (log intensity, higher = more binding, comparable within an allelic series)"
same,binding signal,[12],"9.95 upbm affinity estimate (log intensity, higher = more binding, comparable within an allelic series)"
same,binding signal,[4],"9.97 upbm affinity estimate (log intensity, higher = more binding, comparable within an allelic series)"
same,binding signal,[17],"6.68 upbm affinity estimate (log intensity, higher = more binding, comparable within an allelic series)"
same,binding signal,[18],"6.59 upbm affinity estimate (log intensity, higher = more binding, comparable within an allelic series)"
same,binding signal,[19],"6.14 upbm affinity estimate (log intensity, higher = more binding, comparable within an allelic series)"
same,binding signal,[15],"10.3 upbm affinity estimate (log intensity, higher = more binding, comparable within an allelic series)"
same,binding signal,[16],"7.21 upbm affinity estimate (log intensity, higher = more binding, comparable within an allelic series)"
CGTGATAA,binding signal,[1],"10.9 upbm affinity estimate (log intensity, higher = more binding, comparable within an allelic series)"
GTCATGAA,binding signal,[1],"10.8 upbm affinity estimate (log intensity, higher = more binding, comparable within an allelic series)"
TTAATAAA,binding signal,[1],"12.2 upbm affinity estimate (log intensity, higher = more binding, comparable within an allelic series)"
same,binding signal,[20],"11 upbm affinity estimate (log intensity, higher = more binding, comparable within an allelic series)"
same,binding signal,[4],"11.5 upbm affinity estimate (log intensity, higher = more binding, comparable within an allelic series)"
same,binding signal,[21],"11.2 upbm affinity estimate (log intensity, higher = more binding, comparable within an allelic series)"
AGATATGG,binding signal,[1],"10.7 upbm affinity estimate (log intensity, higher = more binding, comparable within an allelic series)"
CAATATGG,binding signal,[1],"10.7 upbm affinity estimate (log intensity, higher = more binding, comparable within an allelic series)"
same,binding signal,[22],"10 upbm affinity estimate (log intensity, higher = more binding, comparable within an allelic series)"
same,binding signal,[23],"10.5 upbm affinity estimate (log intensity, higher = more binding, comparable within an allelic series)"
GGGGGGAA,binding signal,[1],"10 upbm affinity estimate (log intensity, higher = more binding, comparable within an allelic series)"
same,binding signal,[24],"9 upbm affinity estimate (log intensity, higher = more binding, comparable within an allelic series)"
same,binding signal,[4],"9.95 upbm affinity estimate (log intensity, higher = more binding, comparable within an allelic series)"
same,binding signal,[17],"6.74 upbm affinity estimate (log intensity, higher = more binding, comparable within an allelic series)"
same,binding signal,[18],"6.57 upbm affinity estimate (log intensity, higher = more binding, comparable within an allelic series)"
same,binding signal,[19],"6.2 upbm affinity estimate (log intensity, higher = more binding, comparable within an allelic series)"
same,binding signal,[25],"9.07 upbm affinity estimate (log intensity, higher = more binding, comparable within an allelic series)"
CTTTATTA,binding signal,[1],"12.2 upbm affinity estimate (log intensity, higher = more binding, comparable within an allelic series)"
same,binding signal,[22],"10.6 upbm affinity estimate (log intensity, higher = more binding, comparable within an allelic series)"
same,binding signal,[23],"11.8 upbm affinity estimate (log intensity, higher = more binding, comparable within an allelic series)"
same,binding signal,[4],"11.7 upbm affinity estimate (log intensity, higher = more binding, comparable within an allelic series)"
same,binding signal,[26],"11.5 upbm affinity estimate (log intensity, higher = more binding, comparable within an allelic series)"
